The structures appear in SMILES notation. Inconclusive results are not listed. Activity calls are given as the source filed them. The call rests on the fitted dose curve; in most records, active means well fitted curve in the direction sought with a large enough effect; inconclusive means small, poorly fitted or top-dose-only effect, or another doubt; inactive means no such curve, though single readings can be large; an effect the other way counts as inactive or inconclusive.

The nature of assay [1]: HPAF-II 24hr Apoptosis Induction qHTS against the NCATS CANVASS Library (AID 1347356). The essentials: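 500 HPAF-II cells/well; compounds in 11-pnt qHTS; 24 h, 37 C/5% CO2; Caspase-Glo 3/7 added, 15 min RT dark; luminescence read. Doxorubicin control.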
(In general: In qHTS, concentration-response curves come from the screen itself.)

A short description of assay [2]: HEK293 18hr Apoptosis Induction qHTS against the NCATS CANVASS Library (AID 1347357). The essentials: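 Caspase-Glo 3/7 luminescence (15 min, room temperature) measured apoptosis after an 18-hour, 37 degrees C exposure of HEK293 cells (500 cells/well) to compounds in 11 points.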
A short description of assay [3]: HEK293 24hr Apoptosis Induction qHTS against the NCATS CANVASS Library (AID 1347359). The essentials: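 HEK293 cells (500/well, DMEM + 10% FBS) were exposed to compounds in an 11-point series for 24 hours at 37 degrees C, then caspase-3/7 activity was read by Caspase-Glo DEVD luciferase luminescence after 15 min.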
A short description of assay [4]: HPAF-II 18hr Apoptosis Induction qHTS against the NCATS CANVASS Library (AID 1347360). The essentials: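 Caspase-3/7 activation was measured with luminescent Caspase-Glo 3/7 reagent (15 min, RT) in HPAF-II cancer cells (500 cells/well). Before detection, cells had been treated for 18 h at 37 C with compounds (11 points).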
Assay [5] concerns NAD(P)H diaphorase (Clostridium kluyveri). In words: Diaphorse counterscreen qHTS: Assay Interference Panel against the NCATS CANVASS Library (AID 1347362). The essentials: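 Clostridium kluyveri diaphorase in PBS with 0.01% Tween-20 was preincubated 15 min at room temperature in the dark with compounds (11-point series). Resorufin fluorescence (ex 525/20, em 598/25) was read 5 min after adding resazurin/NADH.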
For orientation: Counterscreens check selectivity or assay interference.

Assay [6] has as its target Luciferin 4-monooxygenase (Photinus pyralis) (UniProt P08659). Kind of assay: Firefly luciferase counterscreen qHTS: Assay Interference Panel against the NCATS CANVASS Library (AID 1347363). Further: series mostly up to about 57 µM. The essentials:
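Purified P. pyralis luciferase was added to compounds (11-point series) preincubated 15 min at room temperature with substrate containing 0.013 mM D-luciferin and 0.013 mM ATP; luminescence was read after 5 min.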

A short description of assay [7]: KB-3-1 Cancer Cell Toxicity qHTS against the NCATS CANVASS Library (AID 1347366). Further: nearly all actives have a fitted effect of over 75% in size. Further: potency means the concentration at half of the fitted maximal effect. The essentials: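 CellTiter-Glo luminescence measured viability after 72 h at 37C. KB-3-1 cells were seeded at 500 per well in DMEM/10% FBS.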
Assay [8] can be described thus: qHTS for ATAD5 Agonist screened against the NCATS CANVASS Library (AID 1347367).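 Further: luciferase reporter driven by ATAD5 which rises upon DNA damage.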 The essentials:
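Genotoxicity via ATAD5-luciferase luminescence after 16 h compound exposure (11-point series) at 37C in HEK293T-ATAD5 cells. CellTiter-Fluor viability read precedes the luminescence read; MMS serves as positive control.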

Assay [9] in a line: G06 Cancer Cell Toxicity qHTS against the NCATS CANVASS Library (AID 1347368). Further: nearly all actives have a fitted effect of over 60% in size. Further: potency means the concentration at half of the fitted maximal effect. The essentials: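 ATP luminescence (CellTiterGlo) readout of cytotoxicity. Canine G06 glioma cells, 500/well, 72 hr incubation at 37C with compounds; bortezomib titration served as control.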
Assay [10] is described as follows: MCF7 Cancer Cell Toxicity qHTS against the NCATS CANVASS Library (AID 1347369). The essentials:
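Cytotoxicity was measured as CellTiterGlo luminescence (ATP) after 72 h at 37 °C. The cells were MCF7 at 500 per well, with an 11-point compound concentration series.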

Assay [11] can be described thus: qHTS for ATAD5 Antagonist screened against the NCATS CANVASS Library (AID 1347370). Further: nearly all actives have a fitted effect of over 65% in size. Further: potency means the concentration at half of the fitted maximal effect. The essentials: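 HEK293T-ATAD5 luc reporter, 2000 cells/well; 5hr attach; cpd + 10 uM 5-FUrd; 16hr 37C, 5% CO2. Readouts: CellTiter-Fluor fluorescence (1hr), then Amplite luciferase luminescence (30min RT).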
The nature of assay [12]: J3T Cancer Cell Toxicity qHTS against the NCATS CANVASS Library (AID 1347371). Further: potency means the concentration at half of the fitted maximal effect. The essentials: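 Dog glioma J3T, 500 cells/well; cpd 11-pt qHTS; 72 hr, 37C/5% CO2; CellTiterGlo ATP luminescence readout.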
Assay [13] has as its target Nuclear receptor subfamily 1 group I member 3 (Homo sapiens) (UniProt Q14994). In words: qHTS for Constitutive Androstane Receptor (CAR) Antagonist screened against the NCATS CANVASS Library (AID 1347372). Further: potency means the concentration at half of the fitted maximal effect. The essentials: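 Cells were seeded and left 4hr to attach, then received compound at 11 concentrations and 50 nM CITCO. Following 24hr incubation, fluorescence viability and luciferase luminescence were read sequentially.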

Assay [14] has the same target. In words: qHTS for Constitutive Androstane Receptor (CAR) Agonist screened against the NCATS CANVASS Library (AID 1347373).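 Further: every well also contained 1.5 µM PK11195 alongside the test compound.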 The essentials: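 Luciferase read-out (ONE-Glo, 30 min RT) of CYP2B6-2.2kb promoter activity in double-stable HepG2-hCAR cells after 24hr compound exposure with 1.5uM PK11195 present; viability measured first by CellTiter-Fluor.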
Assay [15] in a line: 10-beta competent E. coli microbial cell viability qHTS against the NCATS CANVASS Library (AID 1347376). Further: series mostly up to about 46 µM. The essentials: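 Luminescence from BacTiter-Glo ATP detection served as the viability read-out; bacteria (0.2 OD) had been incubated overnight at 37C with pin-transferred compounds at 11 concentrations.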
The nature of assay [16]: qHTS for H2AX Agonists against the NCATS CANVASS Library (AID 1347378). The essentials: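 Phospho-H2AX (S139) in CHO-K1 lysates measured by HTRF, reported as 665/615 nm emission ratio after 24 hr antibody incubation at room temperature. Cells were first treated with a compound series for 3 hr at 37C (0.76% DMSO final).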
Assay [17] can be described thus: qHTS for Inflammasome Signaling Inhibitors: IL-1-beta AlphaLISA screen against the NCATS CANVASS Library (AID 1347379).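 Further: human THP-1 cells primed with LPS then triggered with ATP.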 The essentials: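 THP-1, 1 hr compound pre-incubation, then LPS 250 ng/mL + ATP 1.25 mM (final); 16 hr total with compound; IL-1B AlphaLISA, ex 680/em 615 nm; 11-point qHTS, up to 57.5 uM final.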
Assay [18] in a line: Inflammasome Signaling qHTS Counterscreen: IL-1-beta AlphaLISA counterscreen against the NCATS CANVASS Library (AID 1347381).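 Further: cell-free check with purified IL-1β in medium and no THP-1 cells; series mostly up to about 57 µM.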 The essentials:
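Here, no cellular stimulation occurs; compounds in an 11-point series meet 4 pg purified IL-1-beta directly. Bead-based AlphaLISA detection follows (1 h acceptor/antibody, then 30 min donor, dark, room temperature), with excitation at 680 nm.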

Assay [19] is described as follows: Cytotoxicity qHTS for assessment of Hepg2 cells membrane integrity screened against the NCATS CANVASS Library (AID 1347387). The essentials:
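LDH release read by fluorescence (560 nm ex/590 nm em) after CytoTox-ONE addition and 10 min RT; signal tracks lysed cells. HepG2, 2000 cells/well, plated overnight; compound 5 hr, 37C, 5% CO2, final 0.59 nM - 46 uM, 11 points.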

Assay [20] is described as follows: Viability qHTS for inhibitors of the SERCaMP assay screened against the NCATS CANVASS Library (AID 1347400). Further: nearly all actives have a fitted effect of over 70% in size. Further: potency means the concentration at half of the fitted maximal effect. The essentials:
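CellTiter-Glo luminescence readout after 48 h compound exposure (11-pnt qHTS series) of SH-SY5Y-GLuc SERCaMP MJH297 cells seeded at 1000 cells/well; bortezomib positive control.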

Luciferin 4-monooxygenase (Photinus pyralis), sequence (P08659 whole entry, looked up): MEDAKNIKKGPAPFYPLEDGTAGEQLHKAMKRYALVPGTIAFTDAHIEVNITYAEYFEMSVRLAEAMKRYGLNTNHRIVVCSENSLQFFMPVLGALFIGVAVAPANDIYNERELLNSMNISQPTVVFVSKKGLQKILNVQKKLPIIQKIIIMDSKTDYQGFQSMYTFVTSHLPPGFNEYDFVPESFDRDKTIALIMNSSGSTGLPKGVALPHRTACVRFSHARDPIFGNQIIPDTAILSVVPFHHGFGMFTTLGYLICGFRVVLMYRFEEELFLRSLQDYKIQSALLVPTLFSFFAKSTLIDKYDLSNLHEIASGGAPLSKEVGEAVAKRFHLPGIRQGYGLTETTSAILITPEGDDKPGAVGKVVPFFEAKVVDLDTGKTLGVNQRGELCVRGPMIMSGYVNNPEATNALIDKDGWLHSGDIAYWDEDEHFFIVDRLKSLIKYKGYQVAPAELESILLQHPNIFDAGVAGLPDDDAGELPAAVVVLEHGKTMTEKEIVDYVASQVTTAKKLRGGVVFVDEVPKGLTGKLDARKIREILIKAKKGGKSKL
Nuclear receptor subfamily 1 group I member 3 (Homo sapiens), sequence (Q14994 whole entry, looked up): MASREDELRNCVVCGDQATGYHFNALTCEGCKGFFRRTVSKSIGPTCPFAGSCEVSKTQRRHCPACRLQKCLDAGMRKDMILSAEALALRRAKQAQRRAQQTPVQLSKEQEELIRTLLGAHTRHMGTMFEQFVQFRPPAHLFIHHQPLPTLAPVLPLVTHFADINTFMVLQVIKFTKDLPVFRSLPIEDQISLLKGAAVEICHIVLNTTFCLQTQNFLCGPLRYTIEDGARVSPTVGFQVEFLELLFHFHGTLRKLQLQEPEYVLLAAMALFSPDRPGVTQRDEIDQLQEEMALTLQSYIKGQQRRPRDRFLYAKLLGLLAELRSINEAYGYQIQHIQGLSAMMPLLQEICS

As to `CCC(=O)N[C@@H](C[C@H](C)C(Cl)(Cl)Cl)C(=O)N1C(=O)C=C(OC)[C@@H]1C[C@H](C)CCl`, the result in assay [1], in assay [15], in assay [18] and in [19] was inactive. Moreover, the Potency entry in assay [2], in assay [3], in [4], in assay [5], in assay [6] and in assay [7] was “inactive” throughout. Moreover, the Potency entry in assay [8], in assay [9], in assay [10], in assay [11], in assay [12] and in assay [14] was “inactive” each time. The Potency result in assay [16], in [17] and in [20] was “inactive” throughout. Further, the Potency in [13] was 10.5 µM (active).

With `C/C(=C\[C@H](C)C(=O)C[C@H](O)CC1CC(=O)NC(=O)C1)[C@@H]1OC(=O)CCCC/C=C/C[C@@H](O)[C@@H]1C`, the molecule was classed as inactive in assay [1], in assay [15], in assay [18] and in assay [19]. Further, the Potency entry in assay [2], in assay [3], in [4], in assay [5], in [6] and in assay [8] was “inactive” throughout. Also, the Potency entry in assay [10], in assay [14] and in [16] was “inactive” throughout. The Potency is 14.8 µM (active) in [7], 2.64 µM (active) in assay [9], 8.31 µM (active) in [11] and 13.2 µM (active) in assay [13].

In the case of `CC[C@H](O)CCCCC[C@@H]1NC(=O)[C@H]2CCCCN2C(=O)[C@H]([C@H](C)CC)NC(=O)[C@H](Cc2cn(OC)c3ccccc23)NC1=O`, the molecule was called inactive in [1], in [15], in assay [18] and in [19]. Also, the Potency entry in assay [2], in assay [3], in assay [4], in [5], in [6] and in assay [7] was “inactive” each time. For the same molecule, the Potency result in [8], in [10], in assay [14], in assay [17] and in assay [20] was “inactive” in each case.

Turning to `CO[C@H]1/C=C/CCCCC(=O)O[C@@H](/C(C)=C/[C@H](C)C(=O)C[C@H](O)CC2CC(=O)NC(=O)C2)[C@@H](C)C1`, the call in assay [1], in assay [15], in assay [18] and in assay [19] was inactive. The Potency entry in assay [2], in assay [3], in assay [4], in assay [5], in assay [6] and in assay [8] was “inactive” in each case. The Potency result in assay [10], in assay [14], in assay [16] and in assay [17] was “inactive” throughout. In addition, the Potency in assay [9] is 5.26 µM (active); in assay [11], 20.9 µM (active).

Regarding `C/C(=C\[C@H](C)C(=O)/C=C/CC1CC(=O)NC(=O)C1)[C@@H]1OC(=O)/C=C/CC/C=C/C[C@@H](O)[C@@H]1C`, the molecule was called inactive in assay [1], in [15], in assay [18] and in [19]. The Potency result in assay [2], in [3], in assay [4], in [5], in [6] and in assay [14] was “inactive” each time. Moreover, the Potency in assay [7] was 11.8 µM (active); in assay [9], 1.05 µM (active); in assay [11] it was 3.31 µM (active); in assay [12], 3.72 µM (active); in assay [13], 18.6 µM (active); in assay [17], 6.11 µM (active). In assay [20], the Potency is 17 µM (active).

With `Cc1cc(C)c(O)c(C(=O)CC2CC(=O)NC(=O)C2)c1`, the call in assay [1], in assay [15], in assay [18] and in [19] was inactive. Besides, the Potency result in [2], in [3], in assay [4], in assay [5], in [6] and in assay [8] was “inactive” throughout. The Potency result in [14] and in assay [17] was “inactive” throughout. Moreover, the Potency in assay [7] was 13.2 µM (active); in assay [9], 2.64 µM (active); in [11], 4.67 µM (active); in [13] it was 14.8 µM (active).

As to `C=C[C@](Cl)(CBr)CCC=C(C)C`, the molecule was classed as inactive in assay [1], in assay [18] and in assay [19]. The Potency result in assay [2], in assay [3], in assay [4], in assay [5], in assay [6] and in assay [7] was “inactive” throughout. Moreover, the Potency entry in assay [8], in [10], in assay [11], in assay [12], in assay [13] and in assay [14] was “inactive” in each case. For the same molecule, the Potency result in assay [16] and in assay [20] was “inactive” in each case.

These data come from PubChem BioAssay (NCATS).
